From PubChem
PV pol inh: poliovirus RdRp elongation inhibitors, primary screen, biochemical, fluorescence polarization, total intensity; % elongation, % (compound at 16.7 µg/mL); Genome polyprotein (Poliovirus type 1 (strain Mahoney)), P03300; 150,000 compounds, 0.66% hits; AID 588519, 2011; poliovirus polymerase elongation; stronger effect = lower value; in the data active means % elongation below about 90%
AID504770: growth inhibition of E. coli YBA685, primary screen, V. cholerae RctB inhibitors; E. coli YBA685 rctB-dependent plasmid, OD600 growth, 3 h; stronger effect = lower value; z-score (no concentration beside the values); 130,000 compounds, 0.27% hits; in the data active means z-score below about -2, passing the limit was not always enough
MbtI inh: MbtI salicylate synthase inhibitors, primary screen, biochemical, fluorescence intensity; P9WFX0; purified MbtI enzyme, fluorescence intensity read-out; inhibition, % (test concentration not listed); 100,000 compounds, 0.89% hits; in the data active means inhibition mostly above about 56%, no sharp cut-off; inactive means mostly below about 77%
Target sequence (P9WFX0 whole entry, looked up): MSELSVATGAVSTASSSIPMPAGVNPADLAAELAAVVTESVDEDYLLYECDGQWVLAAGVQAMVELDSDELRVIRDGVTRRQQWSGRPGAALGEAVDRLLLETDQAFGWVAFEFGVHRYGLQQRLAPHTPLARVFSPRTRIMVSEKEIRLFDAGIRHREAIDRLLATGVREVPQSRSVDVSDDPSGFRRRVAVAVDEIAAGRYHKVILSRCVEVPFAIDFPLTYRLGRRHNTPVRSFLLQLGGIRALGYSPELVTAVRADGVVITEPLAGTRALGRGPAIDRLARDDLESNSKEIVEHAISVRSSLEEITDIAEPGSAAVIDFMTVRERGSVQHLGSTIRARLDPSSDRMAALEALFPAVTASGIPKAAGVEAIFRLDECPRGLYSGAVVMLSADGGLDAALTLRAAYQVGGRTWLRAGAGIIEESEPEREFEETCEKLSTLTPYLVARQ
Mtb MenB inh: M. tuberculosis MenB inhibitors, primary screen, biochemical, absorbance; 100,000 compounds, 0.43% hits; inhibition, % (concentration not given with the values); 1,4-dihydroxy-2-naphthoyl-CoA synthase (Mycobacterium tuberculosis (strain ATCC 25618 / …; MenB enzyme assay, absorbance read-out; in the data active means inhibition above about 21%, passing the limit was not always enough
Active calls of the source: *; nt = not tested or not shown. An excerpt weighted towards active compounds, which were near 1.5% of everything screened.

SMILES	PV pol inh	AID504770	MbtI inh	Mtb MenB inh
Cc1sc2nc(CC#N)[nH]c(=O)c2c1C	107	-0.4	3	nt
S=c1nc(CNc2ccccc2)[nH][nH]1	102	-0.8	95*	-42
CC(=O)NC1(c2ccccc2F)CCN(CC(=O)N2CCN(C(=O)c3ccco3)CC2)CC1	105	-0.6	-2	5
CC1CCCN(CCCNC(=O)Cn2nc(-c3ccccc3)ccc2=O)C1 (stereo not given)	nt	1.4	nt	nt
Cc1cc(=S)nc(-c2ccccn2)[nH]1	155	-0.35	81*	-40
Cc1ccc(-c2cn3c(=S)[nH]nc3s2)cc1	100	0.25	98*	-51
O=C(O)CO/N=C/c1ccccc1	98	-0.2	-10	6
CCOC(=O)N1CCN(S(=O)(=O)c2cc(Cl)c(C)cc2OCC)CC1	100	-0.55	-31	-16
O=C(O)c1ccc2[nH]c3c(c2c1)CSCC3	84*	-0.3	nt	0
Cc1[nH]n(-c2nc3ccccc3s2)c(=O)c1C	105	-0.95	99	-10
Cc1cc(C(=O)Nc2cccc(C(F)(F)F)c2)n[nH]1	100	0.45	0	-12
O=C(c1cccs1)N1CCCN(Cc2cccc3ccccc23)CC1	nt	0.3	nt	nt
O=C(NC1=NCCS1)Nc1ccc2snnc2c1	102	-0.95	108	12
CCCN(CCC)C(=O)c1ccccc1Cl	107	-0.55	nt	-20
CC(C)c1cccc(C(C)C)c1O	100	nt	-8	-9
Cn1c(CCC(=O)NCc2ccc(F)cc2)nc2cc(S(=O)(=O)N3CCCCC3)ccc21	nt	0.35	18	-3
CC(=O)N(CCC#N)c1ccccc1	nt	-0.25	-14	nt
CCOCC(O)CN (stereo not given)	100	-0.4	-4	-10
Cc1c(-c2nc(-c3ccccc3)no2)nnn1-c1ccc(F)c(Cl)c1	81*	nt	nt	nt
O=C(CS(=O)(=O)Cc1ccccc1)Nc1ccccn1	101	-0.1	7	36*
S=C(c1ccc(-c2ccc(Cl)cc2)o1)N1CCOCC1	99	-1.3	77*	-30
COc1ccc(NC(=O)c2oc3ccccc3c2NC(=O)Cc2coc3c(C)c(C)ccc23)cc1	-10*	nt	nt	nt
Cn1ccnc1S/C=C/C(=O)c1ccc(Cl)cc1	99	-0.3	59*	5
Cc1sc2nc(CCl)[nH]c(=O)c2c1-c1ccccc1	89*	0.5	82*	nt
NS(=O)(=O)c1ccc(-n2ncc(Cl)c(Cl)c2=O)cc1	86*	0.05	3	-7
SMILES	PV pol inh	AID504770	MbtI inh	Mtb MenB inh
CCC(C)N1C(=O)/C(=C\c2cnn(-c3ccccc3)c2)C(=O)NC1=S (stereo not given)	99	-1.1	80*	-30
COC(=O)c1sc2cccc(Cl)c2c1Cl	104	-0.65	2	nt
CN(C)C(=S)Nc1ccccc1OC(F)F	98	-0.95	88*	-14
CCOc1ccc(NC2=CC(=O)C=CC2=O)cc1	100	0.9	98*	nt
CCC(C)NC(=O)NCc1c(C)nn(C)c1C (stereo not given)	102	-0.4	-18	-7
O=C1NC(=O)N(c2ccccc2)C(=O)/C1=C/C=C/c1ccco1	101	-0.3	88*	-180
COc1ccc(-c2noc(-c3ccccc3C(=O)N3CCCCC3)n2)cc1OC	100	0.65	-22	-21
CCn1cc(C(=O)O)c(=O)c2cc(F)c(N3CCNC(C)C3)c(F)c21 (stereo not given)	103	-3.6*	58	0
CCOC(=O)c1c(N)sc2ccccc12	nt	-0.1	nt	nt
CC1=CC(=N/C(C)=N/S(=O)(=O)c2ccc(C)cc2)C=C(C)C1=O	105	1.4	86*	3
COC(=O)C(C#N)=C(SC)SC	93	-1.6	83*	26
CN(CCC(N)=O)Cc1ccccc1	101	-0.45	-2	38*
Nc1nc(SC#CC(F)(F)F)ns1	85*	-4.9*	51	-19
O=C(Oc1ccc(C=Nc2ccccc2Br)cc1)c1ccccn1	nt	0.65	nt	nt
Cc1cc2nc3ccc(=[N+](C)C)cc-3sc2cc1N	2.0*	13	nt	12
COc1ccc(NC(=O)CC2Sc3ncnn3C2=O)cc1 (stereo not given)	nt	-0.3	100*	nt
Cc1cc(C)c(C(=O)O)c(N)n1	nt	-0.65	nt	nt
